Results reported in PubChem BioAssay (EPA / NIEHS).
“And” between values parts separate entries of the source, which are not always exact repeats. Equal entries are not always repeated. More than one record can exist for a structure, and the calls need not agree. The source made the active and inactive calls. The calls were made as follows: active = hit-call score of the fitted dose curve at least 0.9, where 1 is the maximum; inactive = score below 0.9.

Key:
[1] = read-out: Monokine induced gamma interferon (MIG), CXCL9 (gene 4283); assay: BSK_hDFCGF_MIG: BioMAP Diversity Plus: hDFCGF Assay for Monokine induced gamma interferon (MIG) Biomarker Activity (AID 2283063); conditions: primary human foreskin fibroblasts; actives raise or lower the signal
Procedure, shortened: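 ELISA read-out of MIG from primary human dermal fibroblasts 24 h post-dosing. Gain or loss of signal fitted bidirectionally, DMSO as baseline.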

[2] = read-out: Matrix Metallopeptidase 1 (MMP1), MMP1 (gene 4312); assay: BSK_hDFCGF_MMP1: BioMAP Diversity Plus: hDFCGF Assay for Matrix Metallopeptidase 1 (MMP1) Biomarker Activity (AID 2283064); conditions: primary human foreskin fibroblasts; actives raise or lower the signal
Procedure, shortened: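 hDFCGF primary fibroblasts (human foreskin); chemical added; 24 h; MMP1 by ELISA; bidirectional fit vs DMSO.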

[3] = read-out: Vascular cell adhesion molecule 1 (VCAM1), VCAM1 (gene 7412); assay: BSK_hDFCGF_VCAM1: BioMAP Diversity Plus: hDFCGF Assay for Vascular cell adhesion molecule 1 (VCAM1) Biomarker Activity (AID 2283065); conditions: primary human foreskin fibroblasts; actives raise or lower the signal;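 as to AC50: VCAM-1 protein level quantified by ELISA after 24 h chemical exposure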
Procedure, shortened: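 Primary human foreskin fibroblasts (hDFCGF system) were dosed with chemical and VCAM-1 was measured by ELISA 24 h later. Bidirectional curve fitting used DMSO as negative control and activity baseline.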

[4] = read-out: Plasminogen activator inhibitor-1 (PAI1), SERPINE1 (gene 5054); assay: BSK_hDFCGF_PAI1: BioMAP Diversity Plus: hDFCGF Assay for Plasminogen activator inhibitor-1 (PAI1) Biomarker Activity (AID 2283066); conditions: primary human foreskin fibroblasts; actives raise or lower the signal
Procedure, shortened: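 Human foreskin fibroblasts in the hDFCGF system were dosed with compound for 24 h; PAI-1 was quantified by ELISA. Bidirectional curve fitting used DMSO as negative control and baseline.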

[5] = read-out: Intercellular Adhesion Molecule 1 (ICAM1), ICAM1 (gene 3383); assay: BSK_KF3CT_ICAM1: BioMAP Diversity Plus: KF3CT Assay for Intercellular Adhesion Molecule 1 (ICAM1) Biomarker Activity (AID 2283067); conditions: primary human keratinocytes with fibroblasts; actives raise or lower the signal
Procedure, shortened: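 Human keratinocyte plus foreskin fibroblast primary co-culture was exposed to chemical for 24 h. ICAM-1 was then quantified by ELISA, and the data were fit bidirectionally against DMSO as the negative control and baseline.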

[6] = read-out: Interferon-gamma inducible Protein 10 (IP10), CXCL10 (gene 3627); assay: BSK_KF3CT_IP10: BioMAP Diversity Plus: KF3CT Assay for Interferon-gamma inducible Protein 10 (IP10) Biomarker Activity (AID 2283068); conditions: primary human keratinocytes with fibroblasts; actives raise or lower the signal
Procedure, shortened: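 Human keratinocyte plus foreskin fibroblast primary co-culture exposed to test chemical for 24 h; IP-10 measured by ELISA. Concentration-response fitted bidirectionally against DMSO control as baseline.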

[7] = BSK_KF3CT_SRB: Viability Assessment in the BioMAP Diversity Plus: KF3CT Assay (AID 2283069); conditions: primary human keratinocytes with fibroblasts;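 also: total protein by sulforhodamine B staining as a cytotoxicity measure; read 24 h after compound addition; fitted for both signal gain and loss against DMSO baseline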
Procedure, shortened: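 Keratinocytes co-cultured with foreskin fibroblasts (human primary); chemical added, 24 h; fix 10% TCA, stain 0.1% SRB, A560. Bidirectional fit vs DMSO.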

[8] = read-out: Interleukin-1 alpha (IL1a), IL1A (gene 3552); assay: BSK_KF3CT_IL1a: BioMAP Diversity Plus: KF3CT Assay for Interleukin-1 alpha (IL1a) Biomarker Activity (AID 2283070); conditions: primary human keratinocytes with fibroblasts; actives raise or lower the signal
Procedure, shortened: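 Chemicals were dosed onto co-cultured human keratinocytes and foreskin fibroblasts, IL-1a was quantified by ELISA at 24 h, and activity was fitted in both directions relative to DMSO controls.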

[9] = read-out: TIMP metallopeptidase inhibitor 2 (TIMP2), TIMP2 (gene 7077); assay: BSK_KF3CT_TIMP2: BioMAP Diversity Plus: KF3CT Assay for TIMP metallopeptidase inhibitor 2 (TIMP2) Biomarker Activity (AID 2283071); conditions: primary human keratinocytes with fibroblasts; actives raise or lower the signal
Procedure, shortened: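 Human primary keratinocyte/foreskin fibroblast co-culture dosed with chemical and sampled at 24 h. TIMP-2 levels quantified by ELISA; bidirectional fitting against DMSO negative control as baseline.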

[10] = read-out: Transforming growth factor beta 1 (TGFb1), TGFB1 (gene 7040); assay: BSK_KF3CT_TGFb1: BioMAP Diversity Plus: KF3CT Assay for Transforming growth factor beta 1 (TGFb1) Biomarker Activity (AID 2283072); conditions: primary human keratinocytes with fibroblasts; actives raise or lower the signal
Procedure, shortened: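 Human keratinocyte plus foreskin fibroblast primary co-culture, dosed with chemical for 24 h. TGF-b1 quantified by ELISA. Activity fitted bidirectionally against DMSO negative control as baseline.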

| Compound | outcome [1] | outcome [2] | outcome [3] | outcome [4] | outcome [5] | outcome [6] | outcome [7] | outcome [8] | outcome [9] | outcome [10] | AC50 [3] | AC50 [4] | AC50 [1] | AC50 [2] | AC50 [5] | AC50 [6] | AC50 [7] | AC50 [8] | AC50 [9] | AC50 [10] |
| --- | --- | --- | --- | --- | --- | --- | --- | --- | --- | --- | --- | --- | --- | --- | --- | --- | --- | --- | --- | --- |
| Cc1ccc(N)cc1O | inactive | inactive | inactive | inactive | inactive | inactive | inactive | inactive | inactive | inactive |  |  |  |  |  |  |  |  |  |  |
| CC(O)CN(CCN(CC(C)O)CC(C)O)CC(C)O (configuration not stated) | inactive | inactive | inactive | inactive | inactive | inactive | inactive | inactive | inactive | inactive |  |  |  |  |  |  |  |  |  |  |
| Cn1cnc([N+](=O)[O-])c1Sc1ncnc2nc[nH]c12 | inactive | inactive | inactive | inactive | inactive | inactive | inactive | inactive | inactive | inactive | 12.6 µM (active) and 16 µM (active) | 11.7 µM (active) |  |  |  |  |  |  |  |  |
| CCOC(=O)CC(CC(=O)OCC)(OC(C)=O)C(=O)OCC | inactive | inactive | inactive | inactive | inactive | inactive | inactive | inactive | inactive | inactive |  |  |  |  |  |  |  |  |  |  |
| COC(=O)CC(=O)OC | inactive | inactive | inactive | inactive | inactive | inactive | inactive | inactive | inactive | inactive |  |  |  |  |  |  |  |  |  |  |
| CCNc1ccccc1 | inactive | inactive | inactive | inactive | inactive | inactive | inactive | inactive | inactive | inactive |  |  |  |  |  |  |  |  |  |  |
| CC(C)=CCCC(C)CCO (configuration not stated) | inactive | inactive | inactive | inactive | inactive | inactive | inactive | inactive | inactive | inactive |  |  |  |  |  |  |  |  |  |  |
| C=CCCCCCCCCC(=O)O | inactive | inactive | inactive | inactive | inactive | inactive | inactive | inactive | inactive | inactive |  |  |  |  |  |  |  |  |  |  |
| CC1(C)C(=O)N(Br)C(=O)N1Br | inactive | inactive | inactive | inactive | inactive | inactive | inactive | inactive | inactive | inactive |  |  |  |  |  |  |  |  |  |  |
| CCOC(=O)COc1ccc2c(c1)CC(NCC(O)c1cccc(Cl)c1)CC2 (configuration not stated) |  |  |  |  | inactive | inactive | inactive | inactive | inactive | inactive | 21.9 µM (active) | 31.7 µM (active) | 26.8 µM (active) | 33.9 µM (active) |  |  |  |  |  |  |
| COCCOCCOCCOC | inactive | inactive | inactive | inactive | inactive | inactive | inactive | inactive | inactive | inactive |  |  |  |  |  |  |  |  |  |  |
| CCOCCOCCOCCO | inactive | inactive | inactive | inactive | inactive | inactive | inactive | inactive | inactive | inactive |  |  |  |  |  |  |  |  |  |  |
| CCCCC(CC)COC(=O)c1ccc(C(=O)OCC(CC)CCCC)cc1 (configuration not stated) | inactive | inactive | inactive | inactive | inactive | inactive | inactive | inactive | inactive | inactive |  |  |  |  |  |  |  |  |  |  |
| CCCN(C1CCN(C(=O)C2CCNCC2)CC1)[C@@H]1CCc2ccc(OC)cc2C1 | inactive | inactive | inactive | inactive | inactive | inactive | inactive | inactive | inactive | inactive |  |  |  |  |  |  |  |  |  |  |
| O=c1[nH]c2ccc(S(=O)CCN3CCC(Cc4ccc(F)cc4)CC3)cc2o1 (configuration not stated) | inactive | inactive | inactive | inactive | inactive | inactive | inactive | inactive | inactive | inactive |  |  |  |  |  |  |  |  |  |  |
| CCc1cc(SCc2sc(-c3ccc(C(F)(F)F)cc3)nc2CN2CCN(c3ccc(OC)cc3)CC2)ccc1OCC(=O)O |  |  |  |  |  |  |  |  |  |  | 3.57 µM (active) | 3.17 µM (active) | 3.38 µM (active) | 1.8 µM (active) | 7.27 µM (active) | 3.58 µM (active) | 3.42 µM (active) | 7.25 µM (active) | 7.31 µM (active) | 4.39 µM (active) |
| COc1cccc(-c2ccc(/C=C\CN3CCCCCC3)cc2Cl)c1 |  |  |  |  |  |  |  |  |  |  | 30.5 µM (active) | 25.3 µM (active) | 34.5 µM (active) | 34.4 µM (active) | 28.4 µM (active) | 29.7 µM (active) | 30.6 µM (active) | 29 µM (active) | 33.2 µM (active) | 33.3 µM (active) |
| CCCCCCCCCCCCCCCO | inactive | inactive | inactive | inactive | inactive | inactive | inactive | inactive | inactive | inactive |  |  |  |  |  |  |  |  |  |  |
| Oc1ccc2c(c1)-c1ccccc1C2 | inactive | inactive | inactive | inactive | inactive | inactive | inactive | inactive | inactive | inactive |  |  |  |  |  |  |  |  |  |  |
| On1ccccc1=S |  |  |  |  |  |  |  |  |  |  | 0.479 µM (active) | 1.7 µM (active) | 0.204 µM (active) | 1.35 µM (active) | 10.4 µM (active) | 10.3 µM (active) | 6.33 µM (active) | 10.2 µM (active) | 11.6 µM (active) | 9.8 µM (active) |
| CCCCC(CC)COC(=O)CCCCCCCCC(=O)OCC(CC)CCCC (configuration not stated) | inactive | inactive | inactive | inactive | inactive | inactive | inactive | inactive | inactive | inactive |  |  |  |  |  |  |  |  |  |  |
